Bioassay records deposited in PubChem BioAssay by National Center for Advancing Translational Sciences (NCATS).
A selection: hits, their analogues and other compounds. The true share with any hit is near 14%.
Pf growth 96h – inhibits malaria parasite growth, 96 h; P. falciparum luciferase reporter growth, 96 h; Potency, µM (highest dose often 28.7 µM), for inactives: at the top dose activity change, negative = inhibition, hits mostly inhibitors; actives 6.9% (n = 320,000); note: potency is the fitted concentration of half-maximal effect
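Parasite growth measured via integrated firefly luciferase reporter in P. falciparum. Infected erythrocytes at 2% hematocrit, 0.05% parasitemia final were treated 96 hours at 37 C under 5% CO2, and luminescence was read.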
HCV inhibitor – blocks hepatitis C virus; Huh7.5.1 HCVcc-Cre infection, luciferase reporter, 44 h; Potency, µM (series often up to 41.8 µM), for inactives: at the top dose activity change, negative = inhibition, hits mostly inhibitors; actives 3.4% (n = 340,000); note: potency is the fitted concentration of half-maximal effect
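After 44 h co-culture of compound, cells and HCVcc-Cre (~0.5 moi), substrate is added for 15 min at room temperature and luciferase measured over 15 sec. Cells were seeded at 1,000/well and pre-cultured 4 h.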
HCMV inh – blocks human cytomegalovirus replication | activity change, negative = inhibition, % at 57.5 µM | actives 4.5% (n = 410,000) | HFF cells, HCMV-luciferase reporter, 72 h; hits give low values; in the data active = activity change below about -60%; inconclusive = no clear call, values can overlap the other calls; inactive = above about -39%
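Two compound doses tested in HFFs infected with HCMV-luciferase, MOI 1 PFU/cell, 72 h at 37C. Lysate luminescence read with OneGlo; data normalized against buffer-only and 10uM Salinomycin inhibitor controls.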
Lassa entry inh – inhibitors of Lassa virus binding or cell entry. actives 1.2% (n = 300,000). Potency, µM (highest dose often 37.9 µM), for the others: top-dose activity change, negative = inhibition, hits mostly inhibitors. Lassa virus pseudotype entry inhibition, cell reporter; calls by dose curve; tested in HEK293 cells; note: potency is the fitted concentration of half-maximal effect; nearly all actives have a fitted effect of over 50% in size
Pf growth 48h – P. falciparum growth inhibition at 48 hours (one generation) | P. falciparum luciferase growth in erythrocytes, 48 h | Potency, µM (titrated, usually from 28.7 µM), for inactives: at the highest dose activity change, negative = inhibition, actives largely listed as inhibitors | actives 5.9% (n = 310,000) | AID 504832; note: potency is the fitted concentration of half-maximal effect
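Erythrocytes infected with P. falciparum carrying an integrated firefly luciferase reporter (2% hematocrit, 0.1% parasitemia final) were exposed to compounds in RPMI 1640 with 0.5% Albumax at 37 C, 5% CO2. Growth inhibition was scored as reduced luminescence.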
Marburg entry inh – Marburg virus entry inhibition; Marburg virus pseudotyped entry inhibition, cell reporter; Potency, µM (titrated, usually from 37.8 µM), inactives show at the top dose activity change, negative = inhibition, most hits filed as inhibitors; actives 1.8% (n = 300,000); AID 540276; calls by dose curve; tested in HEK293 cells; note: potency is the fitted concentration of half-maximal effect
* = called active by the depositor; ? = inconclusive; nt = no result shown; [ ] = remark or other dose. Unless noted, calls come from the whole dose curve; as a rule, active = well fitted inhibition curve with a large enough effect; inconclusive = small, poorly fitted or top-dose-only effect, or another doubt; inactive = no such curve, though single readings can be large or run the other way. % is set by controls: 0 for no effect and ±100 for the full control effect.

SMILES	Pf growth 96h	HCV inhibitor	HCMV inh	Lassa entry inh	Pf growth 48h	Marburg entry inh
CCC(CC)C(=O)Nc1nnc(S(=O)(=O)N2CCCc3ccccc32)s1	15µM*	-2%	-34	nt	-10%	nt
CCN(CC)S(=O)(=O)c1ccc(N2CCOCC2)c(NC(=O)C(=O)c2c(-c3ccccc3)cc3ccccn23)c1	nt	14µM*	-27	?	6.6µM*	?
COc1ccc(CSc2ccc(-c3nc4ccccn4c3NCc3ccccc3)cc2OC)cc1	?	?	-65*	nt	10µM*	nt
Cc1cccc(Nc2nc(NCC3CCCO3)nc(N)c2[N+](=O)[O-])c1 (stereo not drawn)	?	4%	8	3%	1%	3%
CCN(CC)C(=O)COc1ccc2c3c(c(=O)oc2c1)CCCC3	174%	-14%	27	0%[46.1 µM]	?	?
Cc1ccsc1/C=C\C1=NCCCN1C	-15%[12.8 µM]	nt	nt	nt	-15%[12.8 µM]	nt
CCN(CC)CCNC(=O)c1ccc(Cn2c(=O)c3cccn3c3cccnc32)cc1	nt	nt	-23	1%[46.1 µM]	nt	nt
COc1ccc(C(=O)N/N=C/c2ccccn2)cc1OC	?	-12%	-39	17%	?	-20%
N/C(=N\OC(=O)/C=C/c1ccccc1)c1ccccn1	23%	2%	8	-26%[46.1 µM]	-50%	7.9µM*
Cc1ccccc1C1C(C#N)=C2N=C(N)c3c(sc4c3CCCCC4)N2C2=C1C(=O)CCC2 (stereo not drawn)	2.6µM*	?	nt	?	1.9µM*	?
Cc1c(C(=O)N(CC(C)C)c2c(N)n(Cc3ccccc3)c(=O)[nH]c2=O)sc2nc3n(c(=O)c12)CCC3	?	14%	-8	-1%	8.3µM*	5%
COc1ccc(-c2nnc3n2N=C(c2cccc(Br)c2)CS3)cc1OC	2%	nt	nt	nt	11%	-3%
O=C(CN1CCNCC1)NC1CCCCC1	5%	nt	5	nt	6%	nt
COCc1cc(C)nc(NC2CCCCC2)c1C#N	-27%	6%	-24	21%	3.7µM*	-4%
CCCCCCCCCCCCCCCCCCOC[C@H](COP(=O)([O-])OCC[N+](C)(C)C)OC	-17%	nt	nt	?	1%	?
CCOc1ccc(-c2cc3c(=O)n(Cc4nc(-c5ccc(OC(C)C)cc5)oc4C)ccn3n2)cc1Cl	nt	nt	12	15%[46.1 µM]	nt	24%[46.1 µM]
COc1ccc(/C=N/NC(=O)c2ccccc2)cc1CN1CCN(c2ccc(F)cc2)CC1	12%	-23%	-15	1%	3%	-4%
CCCn1c(N)c(C(=O)CN(C)CC(=O)Nc2cccc(F)c2)c(=O)[nH]c1=O	?	-9%	-2	nt	?	nt
CCCCOc1ccc(C(=O)Nc2ccc3c(c2)OCO3)cc1	26%	-20%	-36	nt	44%	nt
O=C(Nc1ccccc1F)c1ccc2c(Cl)c3c(nc2c1)CCC3	nt	nt	-86*	?	nt	?
CCCn1c(CCC(=O)Nc2cc(OC)cc(OC)c2)nc2cccnc21	nt	nt	9	-13%[46.1 µM]	nt	7%[46.1 µM]
Cc1ccc(NC(=O)C2CCCN(S(=O)(=O)c3cccc4nsnc34)C2)c(C)c1 (stereo not drawn)	nt	nt	-24	12%[46.1 µM]	nt	-1%[46.1 µM]
CCO[C@H]1OC(C(=O)N2CCN(C)CC2)=C[C@@H](C)[C@@H]1CCCO	59%	1%	-97*	nt	46%	nt
COC(=O)C1=C(C)N(CCc2cc(OC)c(OC)c(OC)c2)C(=O)NC1c1ccc(Br)cc1 (stereo not drawn)	nt	nt	nt	-3%[14.3 µM]	nt	2%[14.2 µM]
COc1ccc(Cl)cc1NC(=O)c1cc(C)nn1-c1ccccc1	nt	nt	-27	-10%[46.1 µM]	nt	-3%[46.1 µM]
SMILES	Pf growth 96h	HCV inhibitor	HCMV inh	Lassa entry inh	Pf growth 48h	Marburg entry inh
CCCC(c1nnnn1CS(=O)(=O)c1ccc(C)cc1)N1CCN(c2ccc(F)cc2)CC1 (stereo not drawn)	?	15%	-7	?	17µM*	?
Cc1cc(C)c(S(=O)(=O)NCc2nc3nc(C)cc(C)n3n2)c(C)c1	12µM*	2%	5	nt	-7%	nt
Cc1c(F)cccc1NC(=O)CCCCCC1NC(=O)NC1C (stereo not drawn)	-17%	14%	-71*	17%	-9%	20%
CCN(c1ccccc1)S(=O)(=O)c1cc(Br)cc2c1N(C(=O)C1CC1)CC2	nt	nt	-21	22%[46.1 µM]	nt	4%[46.1 µM]
O=c1oc2ccccc2cc1-c1csc(Nc2nc3c(F)cccc3s2)n1	?	13µM*	-28	?	?	?
CC(C)c1ccc(N(CC(=O)NCCCN2CCOCC2)S(=O)(=O)c2ccccc2)cc1	?	-20%	?	?	?	22%
COc1ccc(-c2noc(-c3ccccc3Cl)n2)cc1OC	nt	10µM*	61	-27%	224%	13%
O=S(=O)(NC1=NCCC1)c1cccc(NS(=O)(=O)c2ccc(OC(F)(F)F)cc2)c1	-4%	3%	-28	-5%	12%	-2%
COc1ccc(-c2cnnc(N/N=C/c3ccc(O)cc3)n2)cc1	13%	-12%	-71*	2µM*	-4%	?
COc1ccc2c(c1)CC(NC(=O)Nc1c(C)cc(C)cc1C)CO2 (stereo not drawn)	nt	nt	-6	14%[46.1 µM]	nt	nt
CC(C)OP(=O)(OC(C)C)/C(C=O)=N\Nc1ccc([N+](=O)[O-])cc1	?	?	-91*	nt	?	nt
CCC1SC2=NC(C)=C(C(=O)OCCOC)C(/C=C/c3ccccc3OC)N2C1=O (stereo not drawn)	-28%	-22%	18	0%	?	-8%[46.1 µM]
COc1cnc(-c2ccccn2)nc1Oc1ccc(F)cc1F	10µM*	-13%	-34	-9%[46.1 µM]	10µM*	?
Cc1ccc(OCC(=O)OCc2cc(=O)n3c(C)csc3n2)cc1	nt	nt	-2	-2%[46.1 µM]	nt	nt
O=C(CCCOc1ccccc1)Nc1cccc(S(=O)(=O)N2CCOCC2)c1	nt	-5%	2	1%	nt	8%
CCc1ccccc1N1C(=O)N(CC(=O)c2ccc(Cl)cc2)c2ccccc2S1(=O)=O	nt	nt	-31	?	nt	nt
CC(=O)N1c2ccc(S(=O)(=O)N3CCCCCC3)cc2CC1C(=O)NC(C)C (stereo not drawn)	nt	nt	-85*	4%[46.1 µM]	nt	nt
COc1ccccc1N1CC(O)=C(c2nc3ccccc3c(=O)[nH]2)C1=N	6%	?	-9	-12%	9.3µM*	-1%
COc1cc2c(c3oc(=O)cc(CC(=O)O)c13)CCC(C)(C)O2	5.2µM*	10µM*	-13	nt	?	nt
Cc1cc(C)nc(N2CCC(CNC(=O)CCc3ccccc3)CC2)n1	10µM*	-1%	31	8%	?	19%
O=C(CCNS(=O)(=O)c1cccc2nonc12)Nc1ccc(F)cc1	nt	nt	2	3%[46.1 µM]	nt	?
